HCV inhibitor = blocks hepatitis C virus | Huh7.5.1 HCVcc-Cre infection, luciferase reporter, 44 h | Potency, µM (titrated, usually from 41.8 µM), without a hit: top-dose activity change, negative = inhibition, hits mostly inhibitors | 3.4% of 340,000 active | AID 651820; also: % is scaled to controls: 0 for no effect and ±100 for the full control effect
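Infectious HCV cell culture screen: compound-treated cells (1,000/well, pre-plated 4 h) are infected with HCVcc-Cre at roughly 0.5 moi and grown 44 h. Infection is quantified by luciferase signal after 15 min substrate incubation at room temperature.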
SARS PLpro yeast = blocks SARS-CoV papain-like protease in a yeast assay; Potency, µM (series often up to 32.9 µM), without a hit: top-dose activity, positive = growth rescue, hits mostly activators; S. cerevisiae expressing SARS-CoV PLpro, growth rescue; AID 485353; 0.19% of 330,000 active; calls by dose curve; also: 0% is about no effect; nearly all actives have a fitted effect of over 55% in size
Pf growth 96h = P. falciparum growth inhibition at 96 hours; Potency, µM (titrated, usually from 28.7 µM), for the others: top-dose activity change, negative = inhibition, usual class: inhibitors; 6.9% of 320,000 active; P. falciparum luciferase reporter growth, 96 h; AID 504834; also: % is scaled to controls: 0 for no effect and ±100 for the full control effect
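P. falciparum expressing integrated firefly luciferase, in erythrocytes at 2% hematocrit, 0.05% parasitemia, incubated with compounds 96 h at 37 C, 5% CO2. Growth inhibition read as loss of luminescence; two-generation exposure targets delayed-death apicoplast inhibitors.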
NS1 function inh = blocks influenza NS1 protein function. Potency, µM (titrated, usually from 46.1 µM), inactives show at the highest dose activity, positive = more growth. 0.4% of 270,000 active. AID 2326; calls by dose curve; also: actives are rising curves; nearly all actives have a fitted effect of over 50% in size
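Recovery from NS1-induced slow growth read by OD600 in budding yeast switched to galactose assay medium (pH 6.0, -URA) at 1:100 dilution. Compound 23 nl per well; the matching strain lacking NS1 serves as control.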
Pf growth 48h = inhibits P. falciparum growth in the first generation, 48 h; Potency, µM (doses to about 28.7 µM), without a hit: at the top dose activity change, negative = inhibition, usual class: inhibitors; P. falciparum luciferase growth in erythrocytes, 48 h; 5.9% of 310,000 active; AID 504832; also: % is scaled to controls: 0 for no effect and ±100 for the full control effect
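Cell-based growth assay: transgenic P. falciparum expressing firefly luciferase, cultured in red cells within RPMI 1640 containing 0.5% w/v Albumax, 24 mM bicarbonate and gentamycin. A drop in luciferase activity indicates inhibition.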
AMA1 RON2 block = AMA1-RON2 (P. falciparum) interaction inhibition; AlphaScreen AMA1-biotinylated RON2 peptide binding; Potency, µM (highest dose often 58.2 µM), for inactives: at the highest dose activity change, negative = inhibition, actives largely listed as inhibitors; 0.2% of 360,000 active; AID 720542;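 also: 0% = vehicle wells and -100% = peptide control; nearly all actives have a fitted effect of over 45% in size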
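AMA1 (3D7) with his tag at 25 nM final met compounds first, then biotinylated RON2 peptide at 25 nM; detection used donor plus acceptor beads, 10 µg/mL apiece, read by AlphaScreen after 30 min at room temperature.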
* marks the source's active call; other numbers are inactive results; ? = inconclusive; nt = not tested or not shown; [ ] = dose if it differs, or a comment. The list is not random: actives were taken first. Their share in the collection is about 12%. Unless noted, calls follow the shape of the dose curve; as a rule, active = well fitted curve in the direction sought with a large enough effect; inconclusive = small, poorly fitted or top-dose-only effect, or another doubt; inactive = no such curve, though single readings can be large; an effect the other way counts as inactive or inconclusive. Potency is read from the fitted curve at half-maximal effect.

SMILES	HCV inhibitor	SARS PLpro yeast	Pf growth 96h	NS1 function inh	Pf growth 48h	AMA1 RON2 block
Cc1ccc(CNC(=O)C(N=C2NS(=O)(=O)c3ccccc32)C(C)C)cc1 (stereo not drawn)	-29%	2%	-22%	nt	29%	-5%
COc1ccc(NC(=O)c2cccs2)cc1	-5%	-45%	?	8%	333%	16%
COc1cc(OC)cc(C(=O)NCCOc2ccccc2)c1	-21%	-10%	35%	-15%	nt	21%
CCN(C(=O)CSc1nnc(-c2ccc3c(c2)OCO3)o1)C1CCS(=O)(=O)C1 (stereo not drawn)	-3%	-3%	-28%	nt	-11%	-3%[11.6 µM]
O=C(CCOc1ccccc1)Nc1ccnn1C1CCN(Cc2ccc(O)cc2)CC1	-1%	0%	24%	5%	9.3µM*	-1%
CC(C)c1ccc(C2(O)C(=O)Nc3cc(Br)ccc32)c(O)c1 (stereo not drawn)	-4%	2%	13µM*	-1%	13µM*	-2%
CCc1c(N)nc(N)nc1Nc1ccc(C)c(C)c1	-25%	nt	nt	nt	nt	-27%
NC(=O)[C@H]1CC2(CC(c3cccc(NC(=O)COc4ccc(Cl)cc4)c3)=NO2)CN1C(=O)c1ccc(Cl)cc1 (stereo partly drawn)	-30%	3%	?	-33%	13µM*	20%
O=C1NC(c2ccccc2)C(C(=O)c2cccs2)=C1O (stereo not drawn)	13%	-2%	12µM*	-7%	13%	-24%
S=C(Nc1ccccc1)Nc1nc2ccccc2n1CCOc1ccc(Br)cc1	?	?	4%	25%	3.3µM*	-16%
Cc1cccn2c(CN(C)C3CCOC3)c(C(=O)N3CCCCC3)nc12 (stereo not drawn)	21%	2%	?	5%	-11%	-8%
CC(NC(=O)c1cccs1)c1ccc(Br)cc1 (stereo not drawn)	0%	nt	nt	nt	nt	-8%
CCOc1ccc(C(C(=O)NC2CCCCC2)N(C(=O)c2ccco2)c2ccc(-n3cnnn3)c(C)c2)cc1 (stereo not drawn)	?	-5%	89%	-1%	?	2%
O=C(Nc1cccc2ccccc12)N1CC=C(c2ccccc2)CC1	2%	3%	0.1µM*	4%	nt	-2%
CC(C)n1ncc2c(C(=O)N3CCN(Cc4ccc(Br)s4)CC3)cc(C3CC3)nc21	10µM*	3%[6.58 µM]	12µM*	nt	4.1µM*	14%
Cc1ccccc1CN1CCN(S(C)(=O)=O)CC1	9%	19%	-1%	-2%	1%	-23%
CNC(=O)c1c(NC(=O)c2ccco2)sc2c1CCCC2	14µM*	-17%	15%	-55%	20%	4%
Cc1cc(C)c(NS(=O)(=O)c2ccc3c(c2)NC(=O)CCS3)c(C)c1	10%	0%	8.3µM*	7%	12µM*	16%
Cc1ccc(NC(=O)N2CCN(Cc3ccc4c(c3)OCO4)CC2)cc1	nt	14%	13µM*	7%	nt	28%
CCOC(=O)c1cc2sc(C)cc2n1CC(=O)Nc1ccc2c(c1)OCCO2	?	-3%	0.74µM*	-2%	-9%	10%
CC[C@]12c3[nH]c4cc(-c5ccco5)ccc4c3CCN1C(=O)[C@@H](CC(=O)NC(C)(C)C)C[C@@H]2C(=O)N1CCN(C(=O)C2CC2)CC1	-23%[8.37 µM]	3%	nt	nt	nt	-10%
CC1CCN(Cc2nnnn2CCCC(=O)NCCc2cnn(C)c2)CC1	9%	0%	?	7%	7%	2%
O=C(CCS(=O)(=O)c1ccccc1)Nc1cccc2c1C(=O)NC2=O	?	1%	-13%	nt	-2%	-9%
COCCN(CC(=O)Nc1cccc(C)c1C)C(=O)C1(c2ccc(Cl)cc2)CCC1	-13%	-6%	nt	nt	nt	12%

Screening data as filed in PubChem.
